The values below come from PubChem BioAssay AID1159572 (Broad Institute, 2015).

Entries with a potency or affinity are not part of this list. The source made the active and inactive calls.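 The calls were made as follows: active = compounds whose fitted half-maximal growth inhibition concentration is at most twice their top tested dose; inconclusive = flat fit with 30 to 70% inhibition, or poor fit; inactive = the rest.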

The assay in a line: P. falciparum Dd2 growth inhibitors, dose response, SYBR Green, dry powder samples, set 4 (AID 1159572). The settings on record: P. falciparum Dd2 in erythrocytes, 72 h; series mostly up to 19.5 µM.

In the case of `COc1ccc2c3c([nH]c2c1)[C@H](CO)N(C(C)=O)CC31CCN(C(=O)Nc2c(C)noc2C)CC1`, the outcome was inactive.
